Bioassay records as filed in PubChem.
Giardia FBPA inh = qHTS Assay for Inhibitors of Fructose-1,6-bisphosphate Aldolase from Giardia Lamblia | A8B2U2 | purified Giardia FBPA | Potency, µM (highest dose often 59.6 µM), usual class: inhibitors | hit rate 0.71% among 290,000; note: nearly all actives have a fitted effect of over 55% in size
Target sequence (A8B2U2 whole entry, looked up): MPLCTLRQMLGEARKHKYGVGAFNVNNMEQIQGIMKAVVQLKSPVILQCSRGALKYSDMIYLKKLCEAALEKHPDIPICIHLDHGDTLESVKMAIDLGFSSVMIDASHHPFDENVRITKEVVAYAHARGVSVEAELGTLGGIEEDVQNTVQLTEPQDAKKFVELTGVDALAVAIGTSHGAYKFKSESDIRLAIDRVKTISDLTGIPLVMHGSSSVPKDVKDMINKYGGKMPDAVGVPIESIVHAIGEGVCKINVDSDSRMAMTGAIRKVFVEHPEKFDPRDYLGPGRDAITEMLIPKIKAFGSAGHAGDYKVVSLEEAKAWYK
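40 nM FBPA preincubated 10 min at RT with compound (up to 57.5 uM final), then substrate plus GAPDH/TPI/NAD/arsenate coupling and diaphorase/resazurin added. Fluorescence read after 20 min at RT, 525/598 nm.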
NS1 inh = qHTS Assay for Inhibitors of Influenza NS1 Protein Function | Potency, µM (series often up to 46.1 µM) | hit rate 0.4% among 270,000 | AID 2326, 2010; calls by dose curve; note: actives are rising curves; nearly all actives have a fitted effect of over 50% in size
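Growth recovery, yeast-based: influenza A NS1 expressed in S. cerevisiae causes slow growth, and suppressors are detected by OD600. The parent strain without NS1 is used as positive control.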
Shiga toxin inh = A qHTS for Small Molecule Inhibitors of Shiga Toxin; Vero cells, Shiga toxin protein synthesis inhibition reporter; hit rate 9.2% among 290,000; inhibition, % at 38.7 µM; in the data active = inhibition mostly above about 28%, no sharp cut-off; inactive = mostly below about 43%
CHX counter = Cycloheximide Counterscreen for Small Molecule Inhibitors of Shiga Toxin. cell reporter, cycloheximide protein synthesis inhibition counterscreen. max response, %. hit rate 12% among 300,000. AID 2314, 2010; in the data active = max response mostly above about 13%, no sharp cut-off; inactive = mostly below about 14%; note: read at 38.3 µM for the half of the compounds with a filed dose
LmPK inh = qHTS Assay for Inhibitors of Leishmania Mexicana Pyruvate Kinase (LmPK). Potency, µM (top dose mostly 57.5 µM), hits mostly inhibitors. purified LmPK, Kinase-Glo ATP luminescence, 1 h. hit rate 0.37% among 290,000. Q27686. AID 1721, 2009
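Purified LmPK (0.1 nM) with 0.5 mM PEP and 0.1 mM ADP in imidazole buffer pH 7.2 with MgCl2/KCl, 1 h at room temperature. ATP formed was read by luciferase luminescence and normalized to no-enzyme and uninhibited controls.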
Each line names hits and unclear results; the compound was inactive in the other large screens. Most compounds without a hit are left out; they make up all but 14% or so of the library. Unless noted, calls come from the whole dose curve; as a rule, active = well fitted curve in the direction sought with a large enough effect; inconclusive = small, poorly fitted or top-dose-only effect, or another doubt; inactive = no such curve, though single readings can be large; an effect the other way counts as inactive or inconclusive.

CC(=O)N1CCC2(CC1)CCN(C(=O)Nc1cccc(C#N)c1)CC2	none (no result: NS1 inh, Shiga toxin inh, CHX counter, LmPK inh)
O=c1c2ccccc2nnn1COc1ccc(F)cc1Cl	Shiga toxin inh 55, CHX counter 41
O=C(O)c1ccc(NC(=O)c2cccc(N3C(=O)C4C5CCC(C5)C4C3=O)c2)cc1 (stereo not drawn)	none
COc1cc(/C=N/n2cnnc2)ccc1OCCSc1ccc(C)cc1	CHX counter 22
Cc1ccc(OCc2nc(-c3ccccn3)no2)cc1	CHX counter 29
CC1(C)Cc2ccccc2C2=NNC(=O)C2=N1	Giardia FBPA inh 4.46µM
O=C(CS(=O)(=O)c1ccccc1)NCc1ccc(Cl)cc1	none (no result: Giardia FBPA inh)
Cc1ccc(CSc2nnc(SCC(=O)N/N=C/C=C/c3ccccc3[N+](=O)[O-])s2)cc1	Shiga toxin inh 48, CHX counter 21
CC1CCc2nc(NC(=O)C3CC3)sc2C1 (stereo not drawn)	Shiga toxin inh 82.5, CHX counter 50.6
CC(NC(=O)Nc1ccc(F)cc1)c1ccc2c(c1)OCO2 (stereo not drawn)	none
COCCCN1C(=O)C2C(C(=O)Nc3cccc(Cl)c3)C3C=CC2(O3)C1C(=O)NC1CCCCC1 (stereo not drawn)	none
CCOC(=O)c1cccc(NC(=O)N2CCOCC2)c1	none
CC(C)CC(=O)Nc1cc2nn(-c3ccccc3)nc2cc1Cl	Shiga toxin inh 115.0, CHX counter 74.3
COC(=O)c1ccccc1NC(=O)C1CCN(c2ncnc3c2nc2n3CCCCC2)CC1	NS1 inh inconclusive
Cc1ccc(C(=O)O/N=C(\N)c2cccc([N+](=O)[O-])c2)cc1	Shiga toxin inh 69, CHX counter 39
CCn1c(COc2ccc(OC)cc2)nc2ccccc21	Shiga toxin inh 80.0, CHX counter 50.5 (no result: Giardia FBPA inh)
Cc1ccc(N=CNc2ccc(C)cc2C)c(C)c1	none
COc1ccccc1Cn1c(/C=C/c2ccccc2)nc2ccccc21	Shiga toxin inh 87.4, CHX counter 74.0
O=C(NNc1nc2cc3c(cc2s1)OCO3)c1cccc(F)c1	Shiga toxin inh active, CHX counter 61
Cc1csc(SCC(=O)Nc2sccc2C(N)=O)n1	Shiga toxin inh 68, CHX counter 36 (no result: NS1 inh)
COc1ccc(C(=O)Nc2cccc(-c3cnc4ccccc4n3)c2)cc1	none
C/C=C(\CS(=O)(=O)c1ccccc1)S(=O)(=O)c1ccccc1	Shiga toxin inh 44.1, CHX counter 14.5
O=C(CCCN1C(=O)/C(=C/c2ccc(F)cc2)SC1=S)NCCCn1ccnc1	none
COc1ccc(NC(=O)CN(c2ccc(OC)c(Cl)c2)S(=O)(=O)c2ccccc2)cc1	none (no result: Shiga toxin inh)
CC(=O)c1cccc(NC(=O)c2sc(Cl)nc2C)c1	none (no result: Shiga toxin inh)
O=C(Nc1ccccc1F)c1ccc2snnc2c1	Shiga toxin inh 60, CHX counter 38
CCOCC(=O)Nc1nnc(C2CCCCC2)s1	Shiga toxin inh 45.6, CHX counter 35.9
COc1ccc(Nc2nc(N)nc(COc3ccc(OC)cc3)n2)cc1	none
Cc1nc2ccc(NC(=O)c3cccs3)cc2s1	Shiga toxin inh 98, CHX counter 45
CC(C)NC(=O)CSc1nnc2sc3ccccc3n12	CHX counter 26.8
CC1(C)OC(C)(C)/C(=C/Nc2ccc(O)cc2)C1=O	Giardia FBPA inh 2.81µM
O=C1CCCCN1CCC(=O)N1CCCC(N2CCN(c3ccccc3)CC2)C1 (stereo not drawn)	none (no result: Giardia FBPA inh)
COC(=O)c1cc(-c2ccc(Cl)cc2)n[nH]1	Shiga toxin inh 47, CHX counter 38
Fc1cccc(Cl)c1/C=N\N=C1c2ccccc2-c2ccccc21	none (no result: Giardia FBPA inh, Shiga toxin inh, CHX counter, LmPK inh)
Cc1cc(C)cc(C(=O)NCCCc2ccccc2)c1	none
COC(=O)c1cn(CCOc2ccccc2)c2ccccc12	Shiga toxin inh 79.4, CHX counter 54.6
Cc1ccc(-c2nc3ccc(Cl)cc3n2OC(C)C(=O)O)cc1 (stereo not drawn)	Shiga toxin inh 83, CHX counter 36
O=C(CCN1C(=O)S/C(=C\c2cccs2)C1=O)NC1=NCCS1	CHX counter 17
COc1cc(/C=C/c2ccc3cccc(O)c3n2)cc(Cl)c1OC	Shiga toxin inh 126.8, CHX counter 52.2
COc1ccccc1NC(=O)c1oc2ccccc2c1NC(=O)c1cc(OC)c(OC)c(OC)c1	none (no result: Giardia FBPA inh, Shiga toxin inh, CHX counter, LmPK inh)
O=C(CSc1nnc(-c2cccnc2)n1Cc1ccco1)Nc1nc(-c2ccc(F)cc2)cs1	none
CCOC(=O)N1CCN(c2ccc(C(=O)c3ccccc3)cc2F)CC1	Shiga toxin inh 77.2, CHX counter 28.6
COc1ccc(C(=O)/C=C/Nc2cccc(O)c2)cc1	LmPK inh 25.1µM
CCCCCCC(=O)N/N=C/c1c(O)n(C2CC2)c(=S)[nH]c1=O	none
O=C(/C=C/c1c(F)cccc1Cl)NCc1ccco1	Shiga toxin inh 182.0, CHX counter 39.1
CCOC(=O)C1=C(C)OC(N)=C(C#N)C1c1cc2ccccc2nc1N1CCCCC1 (stereo not drawn)	Giardia FBPA inh inconclusive
Cc1ccccc1OCCNC(=O)c1ccco1	Shiga toxin inh 96.8, CHX counter 35.9
CC(=O)OCC1OC(C#Cc2ccccc2)C=CC1O (stereo not drawn)	none (no result: NS1 inh, Shiga toxin inh, CHX counter, LmPK inh)
CC(C)N(C)Cc1cn(C)nc1-c1ccc(Oc2ccccc2)cc1	none (no result: Shiga toxin inh)
O=c1[nH]oc2cc(Cl)ccc12	none
CC1(C)CSC(=NCCc2ccccc2)N1	Shiga toxin inh 54, CHX counter 14
CCOc1ccc2c(c1)/C(=N/N1C(=O)c3ccccc3C1=O)C(=O)N2	none (no result: NS1 inh)
COc1ccc(-c2nc3cnc(Oc4ccccc4)nc3n(C3CC3)c2=O)cc1	none (no result: NS1 inh, Shiga toxin inh, CHX counter, LmPK inh)
CCC(C)OC(=O)n1ccc(C(=O)Nc2nccs2)n1 (stereo not drawn)	Shiga toxin inh 68, CHX counter 32
Cc1cc(C)n(CC(O)COc2ccccc2[N+](=O)[O-])n1 (stereo not drawn)	CHX counter 28.0
Cc1ccc2c(CN3CCCCC3)cc(=O)oc2c1	Shiga toxin inh 28, CHX counter 21
COc1ccccc1C(=O)NNC(=O)c1ccc(NC(=O)C(C)C)cc1	none
CCOc1ccc(NCc2nc3ccccc3n2CCOc2ccccc2)cc1	Shiga toxin inh 60.9, CHX counter 37.7
COC(=O)NC(c1ccc(F)cc1)C(C(C)=O)C(=O)OC (stereo not drawn)	none (no result: NS1 inh, Shiga toxin inh, CHX counter, LmPK inh)
CN(C)C(=O)c1ccc(-c2nc(N3CCOCC3)c3ccccc3n2)cc1	none (no result: NS1 inh, Shiga toxin inh, CHX counter, LmPK inh)
O=C(COc1ccc(Cl)cc1Cl)NNC(=S)NC(=O)c1ccco1	none
CCN1C(=O)[C@H]2[C@H]3[C@H](O)[C@H](O)C/C(=N/O[C@@H](C)CN4CCCc5nc(C)c(C)cc54)[C@@H]3CC[C@@H]2C1=O	none (no result: NS1 inh, Shiga toxin inh, CHX counter, LmPK inh)
O=C(O)CN1C(=O)CC(c2ccccc2)CC1=O	none
CC(=O)c1cccc(OCC(O)CNCCOc2ccc(C)cc2)c1 (stereo not drawn)	Giardia FBPA inh inconclusive
Cc1ccc(S(=O)(=O)NC(=O)NC(C)c2ccc(F)cc2)cc1 (stereo not drawn)	none
CN(CCc1ccccc1)C(=O)c1cc(COc2ccc(F)cc2Cl)on1	Shiga toxin inh 74, CHX counter 43 (no result: Giardia FBPA inh)
